Data on 33 targets can be found in the supplement of paper PMC4188521.

Compound in this assay: CCc1cnn2c(NCc3ccc[n+]([O-])c3)cc(N3CCCC[C@H]3CCO)nc12 [dinaciclib]
As to the kind of experiment: cell viability remaining relative to DMSO control; higher = less cytotoxic (more viable cells). Conditions: 100 nM; 24 h. In outline:
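Remaining viability is reported relative to DMSO-treated control wells, as a percentage of the DMSO control, using CellTiter-Glo ATP luminescence. Solid tumour cell lines from commercial cell banks were treated with 100 nM of the test compound for 24 hr, with final DMSO ≤0.2%. Results are averaged over 2–6 plates with triplicate wells on each plate.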
With MDAMB468, the cell viability remaining is 29.1%.

Regarding EN, the cell viability remaining is 51.9%.

Turning to COLO792, the cell viability remaining came to 8.9%.

On to A375, for which the cell viability remaining was found to be 62%.

SNU16: the cell viability remaining turned out to be 52.2%.

Turning to HCC44, the cell viability remaining was 85.8%.

Turning to OVKATE, the cell viability remaining worked out at 105%.

As for HS839T, the cell viability remaining came out at 97.6%.

In the case of HCC1954, the cell viability remaining was determined as 38%.

In the case of BXPC3, the cell viability remaining was determined as 29.4%.

Take MEWO: the cell viability remaining worked out at 52.8%.

As for SNU5, the cell viability remaining was found to be 69.5%.

Consider FADU, for which the cell viability remaining was 31.8%.

With H661, the cell viability remaining is 34.6%.

For the target CORL23, the cell viability remaining amounted to 62.8%.

In the case of HCC1500, the cell viability remaining worked out at 46.2%.

Regarding H2228, the cell viability remaining was 36.4%.

Take AZ521: the cell viability remaining was found to be 56.1%.

In the case of HS895T, the cell viability remaining is 92.4%.

For the target SNB19, the cell viability remaining came to 70.1%.

For H522, the cell viability remaining worked out at 80.6%.

Turning to WM2664, the cell viability remaining turned out to be 68.9%.

Consider LOVO, for which the cell viability remaining was 88.9%.

On to C32, for which the cell viability remaining came out at 83%.

Consider EFO27, for which the cell viability remaining stood at 106%.

For the target SKMEL24, the cell viability remaining amounted to 81.7%.

For OAW42, the cell viability remaining came out at 44.2%.

In the case of A2058, the cell viability remaining was 18.4%.

SNU1: the cell viability remaining was found to be 50.8%.

Take SW837: the cell viability remaining was 79.8%.

Regarding HEC1A, the cell viability remaining was determined as 49%.

Take HEC151: the cell viability remaining came to 39%.

Consider H4, for which the cell viability remaining was 34.1%.
